The supplement of paper PMC10849652
About 8,800 targets were measured; listed, in parts, are those with a hit and a random draw of the rest. About 0.5% of all pairs of compound and target were hits. Values without a mark were called inactive.

Assays:
Experiment in all cases: log2 fold change, soluble protein after heating vs DMSO (PISA); higher = thermal stabilisation; K562 lysate, 10 uM; active = over 0.2 and 3.5 SD of the protein, either way, in both replicates (recomputed)
[1] = compound: NCC(=O)Nc1ccc(-n2nc(C(F)(F)F)cc2-c2ccc3c(ccc4ccccc43)c2)cc1
Method in brief: (§1)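 Dounce homogenisation of K562 pellets in PBS pH 7.4 with 1 mM MgCl2 produced a crude extract, used at 1 mg/mL protein. Exposure to 10 μM compound lasted 30 min, and aliquots were then heated for 3 min across 48°C-58°C, pooled and brought to 0.5% NP-40 at 4°C. The supernatant after 21,000xg for 90 min was quantified by TMTpro 16plex LC-MS/MS with channel sums equalised. Duplicate values are given as log-two fold change in thermal stability relative to solvent controls.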

vorinostat = compound: O=C(CCCCCCC(=O)Nc1ccccc1)NO [vorinostat]
Method in brief: as §1

silmitasertib = compound: O=C(O)c1ccc2c(c1)nc(Nc1cccc(Cl)c1)c1ccncc12 [silmitasertib]
Method in brief: as §1

[2] = compound: O=C1NC(=O)C(c2cnc3ccccn23)=C1c1cn2c3c(cc(F)cc13)CN(C(=O)N1CCCCC1)CC2
Method in brief: as §1

entospletinib = compound: c1cn2cc(-c3ccc4cn[nH]c4c3)nc(Nc3ccc(N4CCOCC4)cc3)c2n1 [entospletinib]
Method in brief: as §1

Sequence of UniProt Q9H410 (Q9H410 whole entry, looked up): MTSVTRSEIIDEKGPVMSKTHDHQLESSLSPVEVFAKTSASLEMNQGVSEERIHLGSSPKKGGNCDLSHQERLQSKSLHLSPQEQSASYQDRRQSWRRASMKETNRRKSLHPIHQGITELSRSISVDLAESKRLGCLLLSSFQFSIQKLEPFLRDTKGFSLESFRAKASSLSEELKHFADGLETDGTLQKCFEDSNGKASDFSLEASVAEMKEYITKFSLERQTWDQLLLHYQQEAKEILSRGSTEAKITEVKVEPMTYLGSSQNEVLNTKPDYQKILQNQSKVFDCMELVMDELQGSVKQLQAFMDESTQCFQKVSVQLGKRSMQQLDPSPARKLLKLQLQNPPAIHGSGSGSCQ
Sequence of UniProt Q9UI10 (Q9UI10 whole entry, looked up): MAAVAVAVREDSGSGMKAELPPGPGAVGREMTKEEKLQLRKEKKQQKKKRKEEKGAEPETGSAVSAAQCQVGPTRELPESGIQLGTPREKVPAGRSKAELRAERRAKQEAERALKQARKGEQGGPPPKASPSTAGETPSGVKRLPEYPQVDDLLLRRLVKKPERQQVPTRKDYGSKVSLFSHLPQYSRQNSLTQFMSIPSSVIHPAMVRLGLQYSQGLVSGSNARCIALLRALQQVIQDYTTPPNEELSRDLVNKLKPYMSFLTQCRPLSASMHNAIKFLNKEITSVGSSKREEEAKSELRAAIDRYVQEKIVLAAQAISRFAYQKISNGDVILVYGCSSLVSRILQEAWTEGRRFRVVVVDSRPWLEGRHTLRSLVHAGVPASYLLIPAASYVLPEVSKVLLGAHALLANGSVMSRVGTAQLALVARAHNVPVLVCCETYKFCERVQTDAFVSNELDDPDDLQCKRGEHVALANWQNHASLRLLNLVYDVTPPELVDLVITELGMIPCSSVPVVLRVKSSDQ
Sequence of UniProt Q9NZN4 (Q9NZN4 whole entry, looked up): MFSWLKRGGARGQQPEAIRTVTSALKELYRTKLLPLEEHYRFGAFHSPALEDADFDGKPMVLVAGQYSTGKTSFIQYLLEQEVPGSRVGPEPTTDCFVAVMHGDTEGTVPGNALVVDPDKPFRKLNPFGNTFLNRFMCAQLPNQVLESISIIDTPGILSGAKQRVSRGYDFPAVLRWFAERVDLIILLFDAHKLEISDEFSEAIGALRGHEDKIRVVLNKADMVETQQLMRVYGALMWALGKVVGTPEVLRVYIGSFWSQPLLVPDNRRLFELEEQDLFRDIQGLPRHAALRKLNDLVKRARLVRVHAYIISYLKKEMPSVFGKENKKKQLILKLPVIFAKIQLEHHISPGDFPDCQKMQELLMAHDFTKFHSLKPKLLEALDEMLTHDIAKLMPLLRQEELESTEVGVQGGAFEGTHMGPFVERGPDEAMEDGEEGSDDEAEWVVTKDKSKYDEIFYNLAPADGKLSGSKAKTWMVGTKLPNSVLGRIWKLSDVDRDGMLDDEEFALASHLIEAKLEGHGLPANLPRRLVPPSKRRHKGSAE
Sequence of UniProt O95208 (O95208 whole entry, looked up): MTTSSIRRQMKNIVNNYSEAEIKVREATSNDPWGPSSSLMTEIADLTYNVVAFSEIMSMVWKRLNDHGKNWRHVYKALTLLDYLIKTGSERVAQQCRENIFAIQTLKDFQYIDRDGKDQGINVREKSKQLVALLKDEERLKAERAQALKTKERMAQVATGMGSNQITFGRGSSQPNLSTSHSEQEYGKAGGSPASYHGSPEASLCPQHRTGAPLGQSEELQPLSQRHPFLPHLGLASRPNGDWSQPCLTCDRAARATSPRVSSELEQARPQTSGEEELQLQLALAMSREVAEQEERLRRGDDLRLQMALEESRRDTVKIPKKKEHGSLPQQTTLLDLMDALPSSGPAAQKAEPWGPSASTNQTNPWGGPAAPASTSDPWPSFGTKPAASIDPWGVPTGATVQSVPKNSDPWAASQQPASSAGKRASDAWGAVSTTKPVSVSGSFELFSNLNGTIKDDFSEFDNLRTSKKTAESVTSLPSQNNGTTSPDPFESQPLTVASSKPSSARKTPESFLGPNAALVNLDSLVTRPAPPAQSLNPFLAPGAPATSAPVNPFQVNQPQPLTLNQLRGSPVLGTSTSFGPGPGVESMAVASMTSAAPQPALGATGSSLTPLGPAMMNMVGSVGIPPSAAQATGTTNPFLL
Sequence of UniProt P57678 (P57678 whole entry, looked up): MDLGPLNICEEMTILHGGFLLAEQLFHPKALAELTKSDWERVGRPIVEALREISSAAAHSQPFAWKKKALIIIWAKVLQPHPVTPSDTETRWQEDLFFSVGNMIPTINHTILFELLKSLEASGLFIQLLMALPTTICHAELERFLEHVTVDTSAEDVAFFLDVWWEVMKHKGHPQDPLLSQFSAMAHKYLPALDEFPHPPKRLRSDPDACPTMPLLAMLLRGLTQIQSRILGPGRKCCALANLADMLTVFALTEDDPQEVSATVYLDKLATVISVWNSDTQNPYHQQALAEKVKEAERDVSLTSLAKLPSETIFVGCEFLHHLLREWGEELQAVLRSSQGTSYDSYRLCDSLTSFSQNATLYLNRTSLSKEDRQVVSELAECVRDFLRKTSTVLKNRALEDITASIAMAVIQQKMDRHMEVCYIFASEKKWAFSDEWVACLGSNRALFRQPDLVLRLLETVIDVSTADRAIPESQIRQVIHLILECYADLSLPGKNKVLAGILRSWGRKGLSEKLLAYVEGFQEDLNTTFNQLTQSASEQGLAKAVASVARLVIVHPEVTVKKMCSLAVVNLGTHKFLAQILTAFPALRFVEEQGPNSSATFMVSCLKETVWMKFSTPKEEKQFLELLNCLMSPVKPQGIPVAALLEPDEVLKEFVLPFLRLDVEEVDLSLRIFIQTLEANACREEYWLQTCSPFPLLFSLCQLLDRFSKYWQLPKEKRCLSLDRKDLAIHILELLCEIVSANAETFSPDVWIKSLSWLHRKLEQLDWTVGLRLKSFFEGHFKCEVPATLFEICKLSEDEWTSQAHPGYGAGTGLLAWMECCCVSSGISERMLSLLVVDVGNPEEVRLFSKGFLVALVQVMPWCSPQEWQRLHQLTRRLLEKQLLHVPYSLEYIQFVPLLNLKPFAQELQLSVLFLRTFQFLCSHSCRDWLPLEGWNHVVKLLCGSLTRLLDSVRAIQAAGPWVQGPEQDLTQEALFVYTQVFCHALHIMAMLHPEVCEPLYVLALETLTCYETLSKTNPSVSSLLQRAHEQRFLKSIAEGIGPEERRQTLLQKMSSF
Sequence of UniProt Q8TEQ6 (Q8TEQ6 whole entry, looked up): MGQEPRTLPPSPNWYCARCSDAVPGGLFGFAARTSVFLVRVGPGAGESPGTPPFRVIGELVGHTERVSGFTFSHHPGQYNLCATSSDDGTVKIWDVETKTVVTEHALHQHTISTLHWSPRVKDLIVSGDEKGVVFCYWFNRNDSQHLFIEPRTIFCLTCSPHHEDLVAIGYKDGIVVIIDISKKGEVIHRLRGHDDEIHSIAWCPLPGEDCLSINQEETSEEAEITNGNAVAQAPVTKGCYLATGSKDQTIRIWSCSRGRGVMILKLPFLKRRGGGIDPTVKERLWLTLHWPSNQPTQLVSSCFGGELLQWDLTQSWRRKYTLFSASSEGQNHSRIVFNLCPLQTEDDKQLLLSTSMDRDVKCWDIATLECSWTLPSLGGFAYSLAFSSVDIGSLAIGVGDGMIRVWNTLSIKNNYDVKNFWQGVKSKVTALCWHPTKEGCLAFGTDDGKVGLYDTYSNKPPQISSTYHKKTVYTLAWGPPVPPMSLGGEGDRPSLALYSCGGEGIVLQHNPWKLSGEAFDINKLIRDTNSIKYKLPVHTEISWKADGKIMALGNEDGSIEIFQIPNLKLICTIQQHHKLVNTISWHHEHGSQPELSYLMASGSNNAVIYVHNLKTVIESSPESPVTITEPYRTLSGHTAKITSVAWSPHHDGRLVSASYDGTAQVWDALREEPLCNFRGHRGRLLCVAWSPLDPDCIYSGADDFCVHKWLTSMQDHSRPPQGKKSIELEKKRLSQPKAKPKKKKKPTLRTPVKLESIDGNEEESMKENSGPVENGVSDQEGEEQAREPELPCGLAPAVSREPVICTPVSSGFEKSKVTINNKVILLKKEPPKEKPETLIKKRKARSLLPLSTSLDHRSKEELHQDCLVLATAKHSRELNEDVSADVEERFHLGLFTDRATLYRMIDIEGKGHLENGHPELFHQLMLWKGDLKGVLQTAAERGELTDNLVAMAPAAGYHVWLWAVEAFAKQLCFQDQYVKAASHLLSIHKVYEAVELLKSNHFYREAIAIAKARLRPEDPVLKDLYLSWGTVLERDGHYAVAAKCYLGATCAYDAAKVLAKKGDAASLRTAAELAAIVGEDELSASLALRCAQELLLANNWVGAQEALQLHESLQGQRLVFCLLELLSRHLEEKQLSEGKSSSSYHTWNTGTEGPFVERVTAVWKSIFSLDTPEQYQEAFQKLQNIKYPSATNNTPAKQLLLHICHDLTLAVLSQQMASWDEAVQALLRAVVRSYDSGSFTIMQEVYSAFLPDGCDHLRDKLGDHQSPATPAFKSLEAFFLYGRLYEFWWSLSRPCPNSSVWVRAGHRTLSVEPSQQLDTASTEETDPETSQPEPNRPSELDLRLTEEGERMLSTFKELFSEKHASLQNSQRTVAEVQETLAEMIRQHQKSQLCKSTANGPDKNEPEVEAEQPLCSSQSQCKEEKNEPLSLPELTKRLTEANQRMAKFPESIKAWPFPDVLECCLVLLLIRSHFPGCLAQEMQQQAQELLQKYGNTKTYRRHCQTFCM
Sequence of UniProt Q5HYJ3 (Q5HYJ3 whole entry, looked up): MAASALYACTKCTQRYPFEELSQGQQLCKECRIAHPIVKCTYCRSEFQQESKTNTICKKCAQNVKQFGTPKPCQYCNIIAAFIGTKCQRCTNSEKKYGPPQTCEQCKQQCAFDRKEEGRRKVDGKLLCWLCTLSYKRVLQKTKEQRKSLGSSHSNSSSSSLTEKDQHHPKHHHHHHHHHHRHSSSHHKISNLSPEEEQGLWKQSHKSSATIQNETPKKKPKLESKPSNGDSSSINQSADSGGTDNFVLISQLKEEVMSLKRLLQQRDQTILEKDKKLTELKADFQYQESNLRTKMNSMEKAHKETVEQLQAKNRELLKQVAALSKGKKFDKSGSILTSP

| Target | log2 fold change [1] | log2 fold change (vorinostat) | log2 fold change (silmitasertib) | log2 fold change [2] | log2 fold change (entospletinib) |
| --- | --- | --- | --- | --- | --- |
| EIF2B3 (UniProt Q9NR50) | -0.006 | -0.244 (active) | 0.01 | 0.009 | -0.004 |
| GEMIN4 (UniProt P57678) | -0.025 | -0.435 (active) | 0.1 | 0.019 | 0.034 |
| FARSB (UniProt Q9NSD9) | -0.01 | 0.015 | 0.013 | -0.013 | 0.011 |
| ERI1 (UniProt Q8IV48) | -0.001 | -0.221 (active) | -0.035 | -0.017 | 0.041 |
| EFCAB14 (UniProt O75071) | 0.039 | 0.327 (active) | -0.054 | 0.029 | 0.013 |
| FCHO1 (UniProt O14526) | 0.041 | -0.286 (active) | 0.03 | -0.006 | 0.024 |
| EIF2B5 (UniProt Q13144) | 0.013 | -0.227 (active) | -0.009 | -0.029 | 0.013 |
| FTSJ1 (UniProt Q9UET6) | -0.024 | -0.326 (active) | 0.024 | 0.009 | 0.05 |
| EXTL2 (UniProt Q9UBQ6) | -0.171 | 0.189 | -0.053 | 0.01 | -0.036 |
| GGA2 (UniProt Q9UJY4) | -0.042 | -0.313 (active) | 0.016 | 0.022 | -0.026 |
| DSN1 (UniProt Q9H410) | -0.028 | -0.358 (active) | -0.007 | 0.008 | -0.017 |
| EEF1AKNMT (UniProt Q8N6R0) | -0.004 | -0.414 (active) | 0.076 | -0.005 | 0.026 |
| FAM118A (UniProt Q9NWS6) | 0.027 | -0.834 (active) | 0.024 | -0.003 | -0.014 |
| ELAVL4 (UniProt P26378) | 0.016 | -0.402 (active) | -0.046 | 0.004 | -0.067 |
| FKBP1A (UniProt P62942) | -0.154 | 0.036 | -0.006 | 0.068 | 0.049 |
| ENY2 (UniProt Q9NPA8) | -0.066 | 0.118 | -0.032 | 0.016 | -0.018 |
| FNBP1L (UniProt Q5T0N5) | 0.001 | -0.373 (active) | 0.102 | -0.041 | 0.017 |
| FYCO1 isoform 4 (UniProt Q9BQS8) | -0.002 | -0.002 | 0.047 | 0.033 | -0.002 |
| EXOC3 (UniProt O60645) | 0.018 | -0.221 (active) | 0.03 | 0.002 | -0.026 |
| EIF2B4 isoform 2 (UniProt Q9UI10) | 0.023 | -0.209 | 0.013 | -0.002 | 0.012 |
| DUS3L (UniProt Q96G46) | 0.002 | -0.08 | 0.036 | -0.007 | 0.014 |
| EPRS (UniProt P07814) | -0.01 | -0.365 (active) | 0.037 | 0.009 | 0.021 |
| EXOC1 (UniProt Q9NV70) | -0.019 | -0.45 (active) | 0.075 | -0.019 | 0.019 |
| GCN1 (UniProt Q92616) | 0.01 | -0.374 (active) | 0.114 | 0.033 | -0.011 |
| FANCD2 isoform 1 (UniProt Q9BXW9) | 0.078 | -0.25 (active) | -0.012 | 0.008 | -0.005 |
| GART (UniProt P22102) | 0.017 | -0.303 (active) | 0.006 | 0.003 | 0.012 |
| FAM76B (UniProt Q5HYJ3) | -0.018 | 0.026 | 0 | 0.012 | -0.014 |

| Target | log2 fold change [1] | log2 fold change (vorinostat) | log2 fold change (silmitasertib) | log2 fold change [2] | log2 fold change (entospletinib) |
| --- | --- | --- | --- | --- | --- |
| DUS2 (UniProt Q9NX74) | -0.01 | -0.014 | 0.555 (active) | -0.037 | -0.042 |
| DYNC1I2 isoform 5 (UniProt Q13409) | 0.009 | 0.126 | 0.03 | -0.005 | -0.007 |
| FASTKD5 (UniProt Q7L8L6) | 0.016 | -0.354 (active) | 0.053 | 0.022 | -0.008 |
| G6PD isoform 2 (UniProt P11413) | 0.008 | -0.46 (active) | -0.008 | -0.003 | 0.032 |
| GFPT1 (UniProt Q06210) | 0.034 | -0.409 (active) | 0.004 | 0.012 | 0.019 |
| DTWD1 (UniProt Q8N5C7) | 0.059 | -0.27 (active) | -0.022 | -0.028 | 0.036 |
| FANCI (UniProt Q9NVI1) | 0.002 | -0.389 (active) | 0.062 | 0.018 | 0.039 |
| GGT7 (UniProt Q9UJ14) | -0.094 | 0.244 (active) | -0.017 | 0.015 | -0.056 |
| EDC3 (UniProt Q96F86) | 0.02 | -0.277 (active) | 0 | -0.026 | 0.013 |
| GEMIN5 (UniProt Q8TEQ6) | 0 | -0.479 (active) | 0.004 | -0.001 | 0.004 |
| DYRK1A (UniProt Q13627) | 0.021 | -0.253 | 0.247 (active) | 0.01 | 0.005 |
| FPGT (UniProt O14772) | -0.014 | -0.574 (active) | 0.008 | -0.015 | -0.062 |
| FECH isoform 2 (UniProt P22830) | -0.185 | -0.401 | -0.03 | -0.021 | 0.977 |
| GDPD1 (UniProt Q8N9F7) | -0.137 | 0.056 | 0.033 | 0.177 | -0.092 |
| EEFSEC (UniProt P57772) | -0.022 | -0.325 (active) | 0.052 | -0.012 | -0.009 |
| EPN2 (UniProt O95208) | -0.005 | 0.156 | 0.02 | -0.001 | 0.012 |
| GBF1 (UniProt Q92538) | -0.019 | -0.304 (active) | 0.023 | 0.043 | 0.008 |
| FLAD1 (UniProt Q8NFF5) | -0.012 | -0.397 (active) | 0.102 | -0.005 | 0.037 |
| EP400 isoform 5 (UniProt Q96L91) | -0.047 | -0.279 (active) | 0.024 | -0.025 | -0.021 |
| EIF2B4 (UniProt Q9UI10) | 0.028 | -0.135 | 0.013 | -0.006 | -0.05 |
| EHD2 (UniProt Q9NZN4) | 0.005 | -0.282 (active) | 0.073 | 0.018 | 0.032 |
| FBXO45 (UniProt P0C2W1) | -0.013 | -0.367 (active) | 0.127 | 0.021 | -0.05 |
| DSTN (UniProt P60981) | -0.012 | -0.34 (active) | 0.014 | -0.031 | -0.021 |
| ELF2 (UniProt Q15723) | 0.03 | -0.25 | 0 | -0.011 | -0.03 |
| FIG4 (UniProt Q92562) | -0.037 | -0.517 (active) | 0.017 | 0.056 | 0.052 |
| GAMT (UniProt Q14353) | -0.046 | -0.423 (active) | -0.008 | -0.049 | -0.001 |
| EIF2D (UniProt P41214) | 0.03 | -0.385 (active) | 0.032 | 0.04 | 0.02 |
